# PubChem BioAssay
# Values without a mark were called inactive. Activity calls are given as the source filed them.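 The calls were made as follows, unless noted: active = mean inhibition over 43.08%, the solvent-only control mean plus 3 SD; inactive = the rest.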
# How the values were obtained:
# [1] = target: Nuclear receptor coactivator 3 (Homo sapiens) (UniProt Q9Y6Q9); assay: SRC3 coactivator transcriptional activity inhibitors, confirmation, cell-based, luminescence, quadruplicate (AID 588792); settings: HEK293 GAL4-SRC3 luciferase reporter, at 3.6 µM, stronger effect = higher value;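 also: 0% = DMSO treated cells and 100% = gossypol at 36 µM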
# [2] = system: transactivating tegument protein VP16 (Human herpesvirus 1), Gal4-VP16 luciferase reporter; assay: VP16 transactivation inhibitors, counter-screen for SRC3 inhibitor project, cell-based, luminescence, high throughput (AID 588794; in the data active = inhibition above about 30%); settings: mammalian cells, VP16-driven luciferase reporter luminescence; at 3.6 µM; stronger effect = higher value
# Sequence of Nuclear receptor coactivator 3 (Homo sapiens) (Q9Y6Q9 whole entry, looked up, the tested form may be a part): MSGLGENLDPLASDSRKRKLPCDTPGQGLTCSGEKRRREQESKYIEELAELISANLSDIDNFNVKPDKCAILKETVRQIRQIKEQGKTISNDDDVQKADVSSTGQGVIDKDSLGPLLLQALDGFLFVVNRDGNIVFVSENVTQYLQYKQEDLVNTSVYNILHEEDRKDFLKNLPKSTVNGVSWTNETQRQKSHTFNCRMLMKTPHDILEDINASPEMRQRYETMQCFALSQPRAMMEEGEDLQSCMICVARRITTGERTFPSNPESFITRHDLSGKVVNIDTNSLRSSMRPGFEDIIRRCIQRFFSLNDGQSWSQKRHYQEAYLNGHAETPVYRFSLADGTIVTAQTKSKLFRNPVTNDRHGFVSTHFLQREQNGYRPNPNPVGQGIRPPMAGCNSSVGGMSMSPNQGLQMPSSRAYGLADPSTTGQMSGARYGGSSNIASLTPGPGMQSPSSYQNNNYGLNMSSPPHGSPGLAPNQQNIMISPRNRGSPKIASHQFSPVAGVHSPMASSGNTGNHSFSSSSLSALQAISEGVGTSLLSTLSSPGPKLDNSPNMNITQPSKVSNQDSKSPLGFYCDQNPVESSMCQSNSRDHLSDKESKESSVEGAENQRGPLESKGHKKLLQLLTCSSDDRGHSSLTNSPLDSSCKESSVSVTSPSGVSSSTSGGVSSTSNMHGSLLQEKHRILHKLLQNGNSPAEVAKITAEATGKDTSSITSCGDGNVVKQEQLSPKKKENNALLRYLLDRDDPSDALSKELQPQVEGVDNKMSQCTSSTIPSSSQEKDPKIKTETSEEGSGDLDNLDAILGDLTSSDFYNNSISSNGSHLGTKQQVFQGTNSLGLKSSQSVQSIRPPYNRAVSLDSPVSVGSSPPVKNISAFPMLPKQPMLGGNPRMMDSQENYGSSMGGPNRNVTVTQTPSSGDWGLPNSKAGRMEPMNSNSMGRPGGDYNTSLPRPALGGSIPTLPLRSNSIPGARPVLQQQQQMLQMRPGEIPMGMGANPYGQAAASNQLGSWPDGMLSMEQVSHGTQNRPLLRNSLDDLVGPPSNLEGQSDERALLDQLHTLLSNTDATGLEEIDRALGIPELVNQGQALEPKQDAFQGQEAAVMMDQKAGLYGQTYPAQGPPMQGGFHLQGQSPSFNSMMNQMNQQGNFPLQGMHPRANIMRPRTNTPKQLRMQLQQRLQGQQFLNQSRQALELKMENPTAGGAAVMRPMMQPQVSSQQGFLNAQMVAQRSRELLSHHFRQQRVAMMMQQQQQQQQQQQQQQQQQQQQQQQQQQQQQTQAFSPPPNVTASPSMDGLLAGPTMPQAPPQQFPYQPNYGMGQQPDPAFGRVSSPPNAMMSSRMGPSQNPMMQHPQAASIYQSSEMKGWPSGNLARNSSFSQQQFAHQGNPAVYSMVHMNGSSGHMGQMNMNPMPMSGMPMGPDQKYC
Compound,inhibition [1],inhibition [2]
CCOc1ccc(/C=N/OCC(=O)NCc2ccc3c(c2)OCO3)cc1OC,-12.6%,-5.41%
O=C1c2ccc3c4c(ccc(c24)C(=O)N1c1cccc(O)c1)C(=O)N(c1cccc(O)c1)C3=O,30.3%,31% (active)
COC(=O)/C(C#N)=C\c1c(OC)[nH]c2ccccc12,18.6%,12.4%
CC1CCc2sc3ncnc(N4CCOCC4)c3c2C1 (stereo unspecified),32.5%,29.8% (active)
Cc1ccc(-n2c(Cl)c(Cl)nc(Cl)c2=O)cc1,45.3% (active),17.9%
COc1ccc(-c2csc(NC(=O)c3ccc(S(=O)(=O)N4CCc5ccccc5C4)cc3)n2)cc1,25.1%,24.1%
O=C(NCCNc1ccc([N+](=O)[O-])cc1C(F)(F)F)c1cccc(F)c1,15.4%,12.6%
CCc1nc(Nc2ccc3nccnc3c2)c2oc3ccccc3c2n1,5.99%,13.6%
O=C(O)c1cc(NS(=O)(=O)c2ccc(N3CCOCC3)c([N+](=O)[O-])c2)cc(C(=O)O)c1,1.8%,-5.01%
Cc1ccsc1C(=O)C1CCCN(Cc2cccn2-c2ccc(Cl)cn2)C1 (stereo unspecified),-3.2%,23.2%
COC(=O)N/N=C/c1cn(Cc2ccc(Cl)cc2Cl)c2ccccc12,18.6%,0.26%
O=C(CSc1nnc(COc2ccc(Cl)cc2)o1)N1CCOCC1,-3.82%,-7.96%
Cc1ccc(S(=O)(=O)NCC(=O)N(c2ccccc2)C(C(=O)NCc2ccccc2)c2ccco2)cc1 (stereo unspecified),-2.76%,4.99%
Cc1ccc(Cl)cc1N(Cc1ccc(C(=O)NCc2cccnc2)cc1)S(=O)(=O)c1ccccc1,9.61%,-10.9%
Clc1ccc2nnnc(-c3ccccc3)c2c1,65.8% (active),68% (active)
Cc1cccc(NC(=O)c2cc(-c3cccnc3)nc3c(C)cccc23)n1,7.37%,1.11%
COc1ccc(CCNC(=O)COC(=O)Cc2cccc3ccccc23)cc1,-2.4%,-9.98%
Cc1ccc(NC(=O)c2cccc(S(=O)(=O)NCc3ccccc3)c2)nc1,-3.03%,6.44%
Cn1nc(CC(=O)Nc2ccc3c(c2)OCCO3)c2ccccc2c1=O,9.58%,34% (active)
O=C(Nc1sc2c(c1C(=O)O)CCCC2)c1ccc(Cl)cc1,30.9%,50.5% (active)
CCOc1cc(N2CCOCC2)c(OCC)cc1NC(=O)c1cc(-c2ccco2)nc2ccccc12,17.5%,8.51%
COc1ccc(CCNc2ncnc3sccc23)cc1OC,12%,42.6% (active)
COC(=O)c1ccc(NC(=O)Cn2c(-c3nonc3N)nc3ccccc32)cc1,17%,3.85%
CCOc1cccc(-n2nnnc2-c2ccc(OC)cc2)c1,7.46%,14.6%
C/C(=N\NC(N)=S)C1C2C3CC4C5CC(C42)C1C53 (stereo unspecified),28.5%,30% (active)

Compound,inhibition [1],inhibition [2]
CCCCn1c(/N=C/c2ccc(N(C)C)cc2)nc2ccccc21,-1.05%,-4%
COC(=O)c1c(NC(=O)c2ccccc2)sc(C(N)=O)c1C,26.7%,55.4% (active)
O=C(NNc1ccc(O)cc1)c1ccc(Br)cc1,31.5%,63.4% (active)
Cc1ccccc1-n1nnnc1Sc1nnnn1-c1ccccc1,7%,7.79%
CS(=O)(=O)c1ccc(Sc2nc3ccccc3s2)c([N+](=O)[O-])c1,45.8% (active),19.5%
Cn1nc(C(F)(F)F)c(-c2ccccc2)c1NC(=O)c1cccnc1,18.6%,11.4%
CCC(=O)NC(c1cccs1)c1ccc2cccnc2c1O (stereo unspecified),33.1%,25.9%
CCCCNC(=O)c1onc(CSc2cc(C)cc(C)c2)c1C(=O)NCCCC,7.83%,4.86%
Cc1[nH]n(C)c(=O)c1N=Nc1ccc(S(C)(=O)=O)cc1,8.44%,-1.15%
CC(=O)Nc1ccc(S(=O)(=O)NCCSCc2ccccc2Cl)cc1,12.3%,17.1%
Cn1ncc2c(O/N=C(\N)c3ccc(C(F)(F)F)cc3)ncnc21,-12.9%,1.06%
Cc1[nH]nc(-c2ccc(O)cc2O)c1Oc1ccccc1,3.77%,10.3%
O=C1N=c2ccccc2=C1c1sc(=O)[nH]c1O,-3.29%,2.71%
COC(=O)c1sc(NC(=O)c2cc(-c3ccccc3)nc3ccccc23)c(C#N)c1C,5.32%,38.6% (active)
COc1ccc(OC)c(C2C3=C(CCCC3=O)NC3=C2C(=O)CCC3)c1,4.98%,-6.31%
O=C(/C=C/c1ccc([N+](=O)[O-])cc1)c1ccccc(=O)c1O,33%,37.5% (active)
N#C/C(C(N)=O)=C1/CCc2ccccc2N1,21.2%,-2.45%
CC(C(=O)N1c2ccccc2Sc2ccccc21)n1nnc(-c2cccs2)n1 (stereo unspecified),2.33%,6.84%
CC1=C(NCCc2ccccc2)CCC1=O,0.47%,-7.31%
COc1ccc([N+](=O)[O-])cc1NC(=O)Nc1cccc(Cl)c1,19.4%,15.4%
O=C1CC(=O)OC(c2ccc([N+](=O)[O-])cc2)O1,26.8%,40.5% (active)
CC(=O)Nc1cccc(C(=O)/C=C/c2ccc(F)cc2)c1,1.7%,2.15%
Nc1[nH]nc2nc(-c3ccccc3)[nH]c(=O)c12,-11.1%,-4.28%
CC1(C)C2CCC(C2)C1C/C=N/NC(N)=S (stereo unspecified),17.5%,13.4%
CC1Cc2cc(-c3csc(NC(=O)Cc4ccccc4)n3)ccc2N1S(C)(=O)=O (stereo unspecified),23.8%,24.3%

Compound,inhibition [1],inhibition [2]
COc1ccc(CCNC(=O)COc2ccc(N(C)S(=O)(=O)c3ccc(Cl)cc3)cc2)cc1,10.9%,20.2%
CCC(C)c1ccc(NC(=S)N2CCN(C(=O)C3CCCO3)CC2)cc1 (stereo unspecified),8.54%,-1.88%
Cc1cc(Br)ccc1NC(=O)c1cnc(N2CCN(c3ccccn3)CC2)c2ccccc12,15.6%,15.2%
O=C(c1ccccc1)N1CCN(Cc2c[nH]c3ccccc23)CC1,8.59%,-3.11%
O=C(N/N=C/c1cc(Cl)ccc1O)c1ccncc1,16.7%,35.7% (active)
C=CCN1CN(S(=O)(=O)c2cccs2)c2nc3ccccc3nc21,-9.88%,7.9%
C=CCSc1nc2ccccc2n1C(=O)/C=C/c1cc(OC)c(OC)c(OC)c1,-6.27%,-10.3%
NC(=S)NNc1ccc(Cl)c(Cl)c1,12.7%,-0.23%
CCOC(=O)c1c(C)[nH]c(C)c1C(=O)COC(=O)/C=C/c1cccc(Cl)c1,-3.47%,-1.23%
CCOc1ccc(/C=C/C(O)=C2/C(=O)NC3(C)CC2c2ccccc2O3)cc1OC (stereo unspecified),25.5%,39% (active)
CC1=C(C(=O)N(C)C)CC(CC(=O)NCCCCc2ccccc2)C(=O)N1Cc1ccc(C(C)(C)C)cc1 (stereo unspecified),-10.1%,-1.43%
COc1ccc(NC(=O)c2oc3ccc(S(=O)(=O)N4CCC5(CC4)OCCO5)cc3c2C)cc1,5.45%,8.97%
Cc1ccc(S(=O)(=O)NCCC(=O)N2CCN(c3ccccc3)CC2)cc1C,6.68%,-3.89%
CCCC(=O)NC(c1ccc2c(c1)OCO2)c1cc(Cl)c2cccnc2c1O (stereo unspecified),40.7%,25.3%
COc1ccccc1OCC(=O)NNC(=O)C1CCN(c2ncnc3sc(C)c(C)c23)CC1,3.67%,0.76%
OC[C@H]1O[C@@H](Oc2ccc(O)cc2)[C@H](O)[C@@H](O)[C@@H]1O,7.6%,-4.32%
CN(Cc1cccc(F)c1)C(=O)C1CC(=O)N(Cc2ccco2)C1 (stereo unspecified),-0.39%,-6.54%
COc1ccc(NC(=O)C2CCN(S(=O)(=O)c3ccc4c(c3)CC(C)N4C(C)=O)CC2)cc1OC (stereo unspecified),9.24%,5.82%
CCN(CC)CCCNc1nc2ccccc2c2nc(-c3ccncc3)nn12,-2.05%,41.3% (active)
COc1ccc(OCc2nn3c(-c4ccco4)nnc3s2)cc1,-8.03%,-4.08%
COc1ccccc1NS(=O)(=O)c1cc(NC(=O)c2[nH]c(C)c(C(C)=O)c2C)ccc1N1CCOCC1,15.5%,-14.8%
CC1CCc2c(sc(NC(=O)c3ccco3)c2C(=O)O)C1 (stereo unspecified),18.1%,36.3% (active)
COc1ccc(CN(Cc2cccn2C)S(=O)(=O)c2ccc(C)cc2)cc1,1.22%,-4.15%
